Data: PubChem BioAssay (NCI)
The panel holds about 83,000 compounds, 20% with a hit somewhere; the sample as a whole holds those more often.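 Compound tested at a single concentration for 48 hours in 96-well plates; a percent growth value below 10 was scored as active.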 Values without a mark were called inactive. Active and inactive are the calls of the source.

Columns and labels:
Experiment in all cases: NCI-60 one-dose screen, 48 h (100 = growth as untreated, 0 = no growth, -100 = all killed)
EKVX NSCLC = conditions: 10 µM unless noted
SN12C renal = conditions: 10 µM unless noted
UO-31 renal = conditions: 10 µM unless noted
TK-10 renal = conditions: 10 µM unless noted
ACHN renal = conditions: 10 µM unless noted
CAKI-1 renal = conditions: 10 µM unless noted
A498 renal = conditions: 10 µM unless noted
CCRF-CEM leukemia = conditions: 10 µM unless noted
MOLT-4 leukemia = conditions: 10 µM unless noted
SR leukemia = conditions: 10 µM unless noted
RPMI-8226 leukemia = conditions: 10 µM unless noted
OVCAR-8 ovarian = conditions: 10 µM unless noted
OVCAR-5 ovarian = conditions: 10 µM unless noted
OVCAR-4 ovarian = conditions: 10 µM unless noted
SK-OV-3 ovarian = conditions: 10 µM unless noted
IGROV1 ovarian = conditions: 10 µM unless noted
OVCAR-3 ovarian = conditions: 10 µM unless noted
NCI/ADR-RES ovarian = conditions: 10 µM unless noted
HS 578T breast = conditions: 10 µM

Compound | growth (EKVX NSCLC) | growth (SN12C renal) | growth (UO-31 renal) | growth (TK-10 renal) | growth (ACHN renal) | growth (CAKI-1 renal) | growth (A498 renal) | growth (CCRF-CEM leukemia) | growth (MOLT-4 leukemia) | growth (SR leukemia) | growth (RPMI-8226 leukemia) | growth (OVCAR-8 ovarian) | growth (OVCAR-5 ovarian) | growth (OVCAR-4 ovarian) | growth (SK-OV-3 ovarian) | growth (IGROV1 ovarian) | growth (OVCAR-3 ovarian) | growth (NCI/ADR-RES ovarian) | growth (HS 578T breast)
CCOc1cc2ncc(C#N)c(Nc3ccc(F)c(Cl)c3)c2cc1NC(=O)/C=C/CN(C)C | -22% (active) | -51.7% (active) | -92.2% (active) | -75.9% (active) | -94.3% (active) | -59.6% (active) | -3.54% (active) | 0.208% (active) | -26% (active) | -14% (active) | -34.6% (active) | -7.83% (active) | -3.14% (active) | -61.9% (active) | -5.87% (active) | -32.1% (active) | -82.7% (active) | 6.54% (active) | 
Cc1cccc(Cl)c1NC(=O)c1cnc(Nc2cc(N3CCOCC3)cc(N3CCOCC3)c2)s1 | 33.1% | 30% | -0.169% (active) | -65.2% (active) | -7.5% (active) | -37.8% (active) | -22.6% (active) | 63.2% | 27.8% | 15.7% | 89.8% | -36.2% (active) | 23.3% | 60.4% | -38.7% (active) | -51.7% (active) | 19.7% | 23.6% | 
CN1CC[C@@H](c2c(O)cc(O)c3c(=O)cc(-c4ccccc4Cl)oc23)[C@@H]1CO | 0.493% (active) | 12.4% | -5.4% (active) | 5.71% (active) | 4.44% (active) | 5.86% (active) | -60.4% (active) | 13.4% | 1.59% (active) | 1.89% (active) | 3.13% (active) | 6.68% (active) | 7.25% (active) | -2.68% (active) | 5.82% (active) | 6.42% (active) | 14% | -3.1% (active) | 
O=C(/C=C/c1ccc2c(c1)OCO2)c1c(O)c2ccccc2oc1=O | 108% | 106% | 90.1% | 113% | 102% | 95% | 107% | 103% | 77.6% | 79% | 115% | 93.9% | 102% | 106% | 94.2% | 112% | 104% | 102% | 
CN1C/C=C\CCOc2cccc(c2)-c2ccnc(n2)Nc2cccc(c2)C1 | -14.7% (active) | -41.5% (active) | -79.3% (active) | -53.2% (active) | -37.9% (active) | -87.9% (active) | -77.8% (active) | 3.32% (active) | -20% (active) | -29.1% (active) | -42.5% (active) | -22.4% (active) | 6.02% (active) | -28.5% (active) | -17.2% (active) | -44.9% (active) | 3.03% (active) | -29% (active) | 
CCN1CCN(Cc2ccc(Cc3ncc(F)c(-c4cc(F)c5nc(C)n(C(C)C)c5c4)n3)nc2)CC1 | 59.6% | 48.9% | 11.8% | 35.1% | 27.3% | 24% | 34.5% | 22.3% | 13.4% | -12.4% (active) | 44.8% | 68.3% | 46.5% | 69.5% | 22.4% | 37.3% | 63.2% | 72.3% | 
O=C(Cc1ccc(/C=C/C(=O)c2ncc[nH]2)cc1)Nc1ccc(S(F)(F)(F)(F)F)cc1 | 96.9% | 80.3% | 60.7% | 107% | 95.8% | 81.7% | 88.3% | 41.9% | 53.4% | 4.88% (active) | -17.6% (active) | 88.2% | 86.8% | 93.2% | 101% | 52.8% | 80.3% | 97.2% | 
CC#CC(=O)N1CCC[C@H]1c1nc(-c2ccc(C(=O)Nc3ccccn3)cc2)c2c(N)nccn12 | 92.1% | 72.3% | 79% | 72.8% | 73.6% | 72.9% | 111% | 71.5% | 89.4% | 68.3% | 79.7% | 77.8% | 78.5% | 99.5% | -0.746% (active) | 64.8% | 86.5% | 94.3% | 
COc1ccc(Cl)c(Nc2nc3ccccc3nc2NS(=O)(=O)c2cccc(NC(=O)C(C)(C)N)c2)c1 | 48.5% | 51.2% | 8.83% (active) | 29.8% | 40.3% | 29% | -33.2% (active) | 46.9% | 13.4% | 54.9% | 51.5% | 53.3% | 45.7% | 68% | 4.52% (active) | -16.9% (active) | 36.9% | 52.6% | 
O=C1C=CC2(NN=C(c3ccccc3)N2c2cccc(Cl)c2)c2cccc(O)c21 (stereo not given) | 76.2% | 41.6% | 33.3% | 118% | 45.6% | 90.7% | 89.1% | 70.9% | 67.6% | 49.9% | 57.4% | 63.1% | 52.8% | 59.3% | 92.5% | 70.4% | 36.6% | 56% | 
CC/C(=C(/c1ccc(Cl)cc1)c1ccc(OCCN2CCCCC2)cc1)c1ccc(Cl)cc1 | 57.4% | 76.5% | 58.8% | 90.8% | 91.2% | 74.4% | 94% | 50.6% | 69.2% | 5.18% (active) | 76.3% | 81.4% | 79.9% | 63.9% | 83.7% | 91.7% | 78.7% | 84.9% | 
C[C@@H](NC(=O)c1ncnc(N)c1Cl)c1ncc(C(=O)Nc2cc(C(F)(F)F)c(Cl)cn2)s1 | 101% | 82.6% | 52.8% | 77.4% | 74.5% | 74.2% | 59.6% | 78.5% | 70.8% | 57.5% | 71.9% | 64.5% | 31.3% | 98.5% | 93.6% | 63.5% | 95% | 79.8% | 
CC[C@H](Nc1ncnc2nc[nH]c12)c1nc2cccc(F)c2c(=O)n1-c1ccccc1 | 80.1% | 51.6% | 31.3% | 17.4% | 41.5% | 52.9% | -14.3% (active) | 52.3% | 62.2% | 72.8% | 78.9% | 60.6% | 61.8% | 95.7% | -4.44% (active) | 8.8% (active) | 48.7% | 83% | 
CNC(=O)c1nn(C)c2c1C(C)(C)Cc1cnc(Nc3ccc(N4CCN(C)CC4)cc3)nc1-2 | 5.74% (active) | 11.3% | -8.73% (active) | -12.5% (active) | 9.62% (active) | 7.68% (active) | -61.6% (active) | 10.4% | 2.29% (active) | -1.85% (active) | 0.421% (active) | 8.9% (active) | 9.13% (active) | 12.9% | -16.9% (active) | 2.47% (active) | 20.7% | 9.88% (active) | 
C#Cc1cccc(Nc2ncnc3cc(OC)c(OCCCCCCC(=O)NO)cc23)c1 | 25% | 5.37% (active) | -16.8% (active) | -48% (active) | -30.1% (active) | -68.6% (active) | -86.3% (active) | 3.23% (active) | -1.32% (active) | 1.46% (active) | -14.9% (active) | -21.5% (active) | -8.42% (active) | 6.28% (active) | -58.2% (active) | -41.3% (active) | -19.9% (active) | 14.4% | 
COC(=O)[C@H](Cc1ccccc1)NC(=O)[C@@H](OC)[C@@H]1Cc2cc3cc(OC4CC(OC5CC(O)C(O)C(C)O5)C(O)C(C)O4)c(C)c(O)c3c(O)c2C(=O)[C@H]1OC1CC(OC2CC(OC3CC(C)(O)C(O)C(C)O3)C(O)C(C)O2)C(O)C(C)O1 (stereo not given in full) | -2.04% (active) | 4.42% (active) | -7.79% (active) | 6.76% (active) | -8.69% (active) | 15.3% | -40.3% (active) | 4.07% (active) | -5.77% (active) | 7.89% (active) | -16.5% (active) | 7.42% (active) | 8.6% (active) | 1.44% (active) |  | 25.5% | 5.7% (active) | 51.6% | -16.7% (active)
Cc1cc2c(F)c(Oc3ncnn4cc(OC[C@@H](C)OC(=O)[C@H](C)N)c(C)c34)ccc2[nH]1 | 61.2% | 55.6% | 36.3% | 35.6% | 46.8% | 48.8% | 21.7% | 45.4% | 48.3% | 18.5% | 47.1% | 61.7% | 25.8% | 65.5% |  | 20.8% | 81.1% | 90.5% | 
